Bioassay records deposited in PubChem BioAssay by National Center for Advancing Translational Sciences (NCATS).
Shown are actives, neighbours in structure and some others; about 19% of the full set was active somewhere.
TDP1 cell noCPT – qHTS for Inhibitors of human tyrosyl-DNA phosphodiesterase 1 (TDP1): qHTS in cells in absence of CPT; 15% of 420,000 active; AID 686978, 2013; DT40 Tdp1-/- hTDP1 cells, no CPT, ATP luminescence, 48 h; Potency, µM (titrated, usually from 46.2 µM), without a hit: at the top dose activity change, negative = growth inhibition, actives largely listed as inhibitors; further: potency means the concentration at half of the fitted maximal effect; nearly all actives have a fitted effect of over 55% in size
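Camptothecin absent (DMSO only). Human TDP1-complemented DT40 knockout cells, 400 cells/well, 37 °C for minimum 48 hr; ATP measured via CellTiter-Glo, 30 min dark incubation, luminescence.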
HT1080 IDH1KD tx – toxicity to HT-1080 IDH1 knockdown cells (counter line). Potency, µM (titrated, usually from 46.1 µM), for inactives: top-dose activity, negative = toxicity, hits mostly cytotoxic. 2% of 360,000 active. AID 686971. HT-1080 IDH1 knockdown viability, ATP luminescence, 48 h;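 further: potency means the concentration at half of the fitted maximal effect; 0% = DMSO wells and -100% = cell-free medium wells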
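Cytotoxicity counter-line: IDH1KD HT-1080, 48 h, CellTiter-Glo. Curves classed by r2, magnitude and activity.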
DT40 TDP1 CPT – DT40-hTDP1 cell growth loss with CPT; chicken DT40 Tdp1-/-;hTDP1 cells + 20 nM CPT, ATP luminescence, 48 h; Potency, µM (top dose mostly 46.2 µM), for inactives: at the top dose activity change, negative = growth inhibition, most hits filed as inhibitors; 12% of 420,000 active; AID 686979; further: potency means the concentration at half of the fitted maximal effect; nearly all actives have a fitted effect of over 55% in size
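Chicken DT40 Tdp1-/- cells complemented with human TDP1, 400 cells/well, exposed to compounds plus 20 nM camptothecin for at least 48 h at 37 C; viability read as ATP content by CellTiter-Glo luminescence.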
IL1B secr inh – inhibitors of inflammasome signaling (IL-1 beta secretion); THP-1 LPS/ATP IL-1B secretion, AlphaLISA, 16 h; hits give low values; AID 743279; activity change, % at 57.5 µM; 4.7% of 360,000 active; in the data active means activity change below about -50%; inconclusive means mostly about -30% to -49%
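Secreted IL-1B measured by AlphaLISA bead assay after 16 h compound exposure of THP-1 cells; compounds (final up to 57.5 uM) added 1 h before LPS (250 ng/mL) and ATP (1.25 mM) stimulation; lower signal means less secretion.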
HT1080NT lethal – kills 2HG-producing HT-1080-NT fibrosarcoma cells; HT-1080-NT fibrosarcoma viability, CellTiter-Glo ATP luminescence, 48 h; Potency, µM (doses to about 46.1 µM), for inactives: at the top dose activity, negative = less viability, hits mostly cytotoxic; 1.6% of 360,000 active;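 further: NT is the 2HG producing partner of a matched IDH1 knockdown line; potency means the concentration at half of the fitted maximal effect; 0% = DMSO-treated cells and -100% = media-only wells without cells; nearly all actives have a fitted effect of over 55% in size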
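750 cells/well, RPMI + 5% FBS; 2 h settle, compound pin-transfer, 48 h at 37 degrees C. CellTiter-Glo 10 min RT, luminescence. Normalized to DMSO and media-only wells.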
* hit, by the source's call; [ ] = dose if it differs, or a comment. Unless noted, the call rests on the fitted dose curve; in most records, active means well fitted curve in the direction sought with a large enough effect; inconclusive means small, poorly fitted or top-dose-only effect, or another doubt; inactive means no such curve, though single readings can be large; an effect the other way counts as inactive or inconclusive. Unless noted, on the % scale 0 is the no-effect control and ±100 the full control effect.

For CNC(=S)N/N=C/c1cc(Br)cc(Br)c1O the results were TDP1 cell noCPT inconclusive, HT1080 IDH1KD tx 23µM*, DT40 TDP1 CPT inconclusive, IL1B secr inh 0 and HT1080NT lethal inconclusive.
`O=C(NCC1CCCCC1)c1csc([C@@H]2O[C@H](CO)[C@H](O)[C@H](O)[C@H]2O)n1` gave TDP1 cell noCPT -2%, HT1080 IDH1KD tx 16%, DT40 TDP1 CPT 4%, IL1B secr inh 28 and HT1080NT lethal -3%.
For CN1CCN(c2nc(-c3cc4ccccc4o3)cs2)CC1 the results were TDP1 cell noCPT 11%, HT1080 IDH1KD tx 7%, DT40 TDP1 CPT -4%, IL1B secr inh 21 and HT1080NT lethal 11%.
Screening CNC(=S)N/N=C/c1c(C(=O)OC)cnn1-c1ccc(F)cc1F returned TDP1 cell noCPT 16µM*, HT1080 IDH1KD tx -3%, DT40 TDP1 CPT inconclusive, IL1B secr inh 2 and HT1080NT lethal 1%.
For Cc1ccnc(NC(=O)CN2C(=O)NC(C)(c3ccc4ccccc4c3)C2=O)c1 (stereo not drawn) the results were TDP1 cell noCPT inconclusive, HT1080 IDH1KD tx -23%, DT40 TDP1 CPT -13%, IL1B secr inh 14 and HT1080NT lethal -15%.
CC(C)=CCC/C(C)=C/CNC(=O)C[C@H]1C[C@H](C(=O)N(C(C)C)C(C)C)[C@@]2(C)c3[nH]c4cc(CCC(=O)N(C)C)ccc4c3CCN2C1=O was read as TDP1 cell noCPT 9.2µM*, HT1080 IDH1KD tx inconclusive, DT40 TDP1 CPT 10µM*, IL1B secr inh -67* and HT1080NT lethal inconclusive.
CCN(CC)C(=O)COc1ccc(/C=C(\C#N)S(=O)(=O)c2ccccc2)cc1OC was read as TDP1 cell noCPT 8%, HT1080 IDH1KD tx 13%, DT40 TDP1 CPT 1%, IL1B secr inh 13 and HT1080NT lethal -10%.
Screening COc1ccc(N2CCN(C(=O)c3ccc(Cn4c(=S)[nH]c5ccc(N6CCOCC6)cc5c4=O)cc3)CC2)cc1 returned TDP1 cell noCPT 18µM*, HT1080 IDH1KD tx 0%, DT40 TDP1 CPT 23µM*, IL1B secr inh 18 and HT1080NT lethal -2%.
`COc1cc2c(NC3CCN(C)CC3)nc(N3CCCCC3)nc2cc1OCCOCCN1CCCC1` gave TDP1 cell noCPT inconclusive and DT40 TDP1 CPT 13µM*.
`CCN(CC)S(=O)(=O)c1ccc(N2CCOCC2)c(NC(=O)c2cccc3ccccc23)c1` gave TDP1 cell noCPT 16µM*, HT1080 IDH1KD tx -5%, DT40 TDP1 CPT 26µM*, IL1B secr inh inconclusive and HT1080NT lethal -7%.
For O=Cc1cn[nH]c1-c1ccccc1 the results were TDP1 cell noCPT -20%, HT1080 IDH1KD tx 4%, DT40 TDP1 CPT 2%, IL1B secr inh 4 and HT1080NT lethal 6%.
`O=C1[C@@H]2Cc3c([nH]c4ccccc34)C(c3cccc(Br)c3)N2C(=O)CN1C1CCN(Cc2ccccc2)CC1` (stereo partly drawn) gave TDP1 cell noCPT 21µM*, HT1080 IDH1KD tx 23µM*, DT40 TDP1 CPT inconclusive, IL1B secr inh -64* and HT1080NT lethal inconclusive.
`COc1ccc(N=C/C=C2\C=C(c3ccccc3)OC(C)(C)O2)cc1` gave TDP1 cell noCPT inconclusive, HT1080 IDH1KD tx -23%, DT40 TDP1 CPT 16µM*, IL1B secr inh -1 and HT1080NT lethal -3%.
Screening Cn1nc(C(=O)Nc2ccccc2N2CCOCC2)ccc1=O returned TDP1 cell noCPT inconclusive, HT1080 IDH1KD tx 6%, DT40 TDP1 CPT -29%, IL1B secr inh 1 and HT1080NT lethal 3%.
C#C[C@]1(O)CC[C@H]2[C@@H]3CCc4cc(OC5CCCC5)ccc4[C@H]3CC[C@@]21C was read as TDP1 cell noCPT 8.2µM*, HT1080 IDH1KD tx 21µM*, DT40 TDP1 CPT 13µM*, IL1B secr inh 0 and HT1080NT lethal 16µM*.
`Cc1ccc(-n2c(C)nc3c(cnn3-c3ccc(F)cc3)c2=O)cc1` gave TDP1 cell noCPT 15µM*, HT1080 IDH1KD tx inconclusive, DT40 TDP1 CPT 18µM*, IL1B secr inh 26 and HT1080NT lethal -16%.
For Cc1c(C(=O)NCc2ccc(F)cc2)sc2ncnc(NCC3CCCO3)c12 (stereo not drawn) the results were TDP1 cell noCPT -14% and DT40 TDP1 CPT -13%[9.04 µM].
For CCCOc1ccc(Cn2c(=O)oc3ccc(C)cc32)cc1 the results were TDP1 cell noCPT -23%, HT1080 IDH1KD tx 3%, DT40 TDP1 CPT -2%, IL1B secr inh 12 and HT1080NT lethal 8%.
`C=CCn1c(SCC(=O)Nc2ncc(Cc3ccc(Br)cc3)s2)nnc1-c1ccncc1` gave TDP1 cell noCPT -17%, HT1080 IDH1KD tx inconclusive, DT40 TDP1 CPT -7%, IL1B secr inh 13 and HT1080NT lethal inconclusive.
For COc1ccc(CN(C)CC(=O)Nc2ccccc2C(=O)NC2CC2)cc1OC the results were TDP1 cell noCPT -6%, HT1080 IDH1KD tx 10%, DT40 TDP1 CPT -3%, IL1B secr inh -6 and HT1080NT lethal 4%.
Screening Cc1ccc2c(c1)c1c(c(=O)n(-c3cccc(Cl)c3)c(=O)n1C)n2C returned TDP1 cell noCPT -27% and DT40 TDP1 CPT inconclusive.
`COc1cc(NC(=O)CN(c2ccc(C)cc2)S(=O)(=O)c2cccc3nonc23)cc(OC)c1` gave TDP1 cell noCPT 18µM* and DT40 TDP1 CPT inconclusive.
Screening NC(=O)c1nn(-c2ccccc2)nc1NC(=O)CSc1nnnn1-c1ccc(Cl)cc1 returned TDP1 cell noCPT 16µM*, HT1080 IDH1KD tx -7%, DT40 TDP1 CPT inconclusive, IL1B secr inh -13 and HT1080NT lethal 1%.
For Cc1cc(C)n2c(SCc3ccc(Cl)cc3Cl)nnc2n1 the results were TDP1 cell noCPT 18µM*, HT1080 IDH1KD tx inconclusive, DT40 TDP1 CPT inconclusive, IL1B secr inh -2 and HT1080NT lethal inconclusive.
Screening CCc1nc2ccc(C(=O)Nc3ccc(NC(C)=O)cc3)cn2c1N(C)CCC(C)C returned TDP1 cell noCPT 21µM*, HT1080 IDH1KD tx inconclusive, DT40 TDP1 CPT inconclusive, IL1B secr inh -20 and HT1080NT lethal inconclusive.
For COC(=O)Nc1ccc2c(c1)N(C(=O)CCN1CCN3CCCC3C1)c1ccccc1S2 (stereo not drawn) the results were TDP1 cell noCPT inconclusive, HT1080 IDH1KD tx 3%, DT40 TDP1 CPT 13µM*, IL1B secr inh -25 and HT1080NT lethal -2%.
